The results in this text go back to the supplement of paper PMC10849652.

Targets with a hit are over-represented here; the source holds about 7,900 in all. About 0.6% of all pairs of compound and target were hits.

Chain of UniProt P09668 (P09668 whole entry, looked up): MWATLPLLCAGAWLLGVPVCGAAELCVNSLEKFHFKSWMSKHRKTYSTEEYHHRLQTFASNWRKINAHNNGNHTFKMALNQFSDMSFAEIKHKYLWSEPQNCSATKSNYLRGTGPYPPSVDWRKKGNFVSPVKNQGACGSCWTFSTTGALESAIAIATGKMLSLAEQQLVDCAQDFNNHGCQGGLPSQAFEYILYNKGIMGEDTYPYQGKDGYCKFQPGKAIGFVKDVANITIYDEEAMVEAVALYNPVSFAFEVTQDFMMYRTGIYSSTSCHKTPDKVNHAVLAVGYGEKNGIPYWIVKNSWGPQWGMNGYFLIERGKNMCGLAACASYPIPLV
Chain of UniProt P50570 (P50570 whole entry, looked up): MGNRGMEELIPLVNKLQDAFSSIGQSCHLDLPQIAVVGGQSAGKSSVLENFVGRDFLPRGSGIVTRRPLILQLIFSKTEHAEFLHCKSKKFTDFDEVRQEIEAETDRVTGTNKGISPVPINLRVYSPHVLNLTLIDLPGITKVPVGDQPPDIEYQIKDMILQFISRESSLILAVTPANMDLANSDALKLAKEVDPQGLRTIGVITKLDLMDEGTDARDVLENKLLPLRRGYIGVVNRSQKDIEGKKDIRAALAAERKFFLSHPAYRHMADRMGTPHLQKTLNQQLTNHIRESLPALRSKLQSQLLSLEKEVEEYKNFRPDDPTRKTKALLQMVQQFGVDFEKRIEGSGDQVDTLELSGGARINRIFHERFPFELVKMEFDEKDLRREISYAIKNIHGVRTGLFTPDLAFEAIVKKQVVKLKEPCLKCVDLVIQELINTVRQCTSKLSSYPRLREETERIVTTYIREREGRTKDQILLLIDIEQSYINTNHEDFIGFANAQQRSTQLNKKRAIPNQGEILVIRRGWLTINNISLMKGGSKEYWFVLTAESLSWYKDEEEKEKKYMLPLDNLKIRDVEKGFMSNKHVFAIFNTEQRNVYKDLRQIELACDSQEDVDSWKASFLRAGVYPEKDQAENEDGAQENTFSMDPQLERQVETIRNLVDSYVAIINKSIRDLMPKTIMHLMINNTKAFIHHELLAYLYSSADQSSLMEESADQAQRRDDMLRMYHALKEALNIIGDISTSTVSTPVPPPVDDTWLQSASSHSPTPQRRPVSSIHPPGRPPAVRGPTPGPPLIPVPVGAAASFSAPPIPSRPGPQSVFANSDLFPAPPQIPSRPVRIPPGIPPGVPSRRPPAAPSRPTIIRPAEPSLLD
Chain of UniProt P98173 (P98173 whole entry, looked up): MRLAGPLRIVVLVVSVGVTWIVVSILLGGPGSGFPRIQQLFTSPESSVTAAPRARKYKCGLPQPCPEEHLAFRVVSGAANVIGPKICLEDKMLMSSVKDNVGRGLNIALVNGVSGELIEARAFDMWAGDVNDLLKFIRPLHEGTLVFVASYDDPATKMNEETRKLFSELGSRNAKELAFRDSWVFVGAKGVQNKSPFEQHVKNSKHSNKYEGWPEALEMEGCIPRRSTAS
Chain of UniProt Q6UX07 (Q6UX07 whole entry, looked up): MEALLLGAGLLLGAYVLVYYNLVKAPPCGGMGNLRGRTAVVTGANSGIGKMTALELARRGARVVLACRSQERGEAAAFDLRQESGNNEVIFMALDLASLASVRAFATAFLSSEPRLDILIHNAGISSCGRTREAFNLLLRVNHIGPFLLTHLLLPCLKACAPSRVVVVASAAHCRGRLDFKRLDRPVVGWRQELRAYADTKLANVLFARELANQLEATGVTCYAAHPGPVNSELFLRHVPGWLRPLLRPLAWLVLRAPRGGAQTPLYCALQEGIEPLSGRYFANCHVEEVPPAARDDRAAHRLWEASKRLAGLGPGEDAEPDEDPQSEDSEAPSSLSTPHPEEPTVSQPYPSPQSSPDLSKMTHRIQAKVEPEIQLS
Chain of UniProt Q8N6R0 (Q8N6R0 whole entry, looked up): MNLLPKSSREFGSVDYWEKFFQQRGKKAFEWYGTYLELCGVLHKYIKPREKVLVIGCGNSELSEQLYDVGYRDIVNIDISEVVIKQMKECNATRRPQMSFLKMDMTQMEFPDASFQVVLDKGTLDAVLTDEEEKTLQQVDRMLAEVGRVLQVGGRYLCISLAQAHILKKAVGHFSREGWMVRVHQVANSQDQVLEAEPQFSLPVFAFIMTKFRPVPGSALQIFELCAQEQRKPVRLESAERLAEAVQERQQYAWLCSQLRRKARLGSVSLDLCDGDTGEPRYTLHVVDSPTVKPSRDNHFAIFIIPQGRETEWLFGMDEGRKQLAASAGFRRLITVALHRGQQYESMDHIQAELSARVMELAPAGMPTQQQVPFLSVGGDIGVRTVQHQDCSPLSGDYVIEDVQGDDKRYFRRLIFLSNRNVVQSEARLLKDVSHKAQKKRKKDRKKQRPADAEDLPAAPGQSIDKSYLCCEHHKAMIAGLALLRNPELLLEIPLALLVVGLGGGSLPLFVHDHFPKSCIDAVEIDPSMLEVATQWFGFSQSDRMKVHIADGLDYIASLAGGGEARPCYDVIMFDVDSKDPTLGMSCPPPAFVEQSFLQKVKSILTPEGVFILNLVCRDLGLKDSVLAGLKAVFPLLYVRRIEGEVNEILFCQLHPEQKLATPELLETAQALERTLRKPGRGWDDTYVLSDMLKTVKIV
Chain of UniProt Q16531 (Q16531 whole entry, looked up): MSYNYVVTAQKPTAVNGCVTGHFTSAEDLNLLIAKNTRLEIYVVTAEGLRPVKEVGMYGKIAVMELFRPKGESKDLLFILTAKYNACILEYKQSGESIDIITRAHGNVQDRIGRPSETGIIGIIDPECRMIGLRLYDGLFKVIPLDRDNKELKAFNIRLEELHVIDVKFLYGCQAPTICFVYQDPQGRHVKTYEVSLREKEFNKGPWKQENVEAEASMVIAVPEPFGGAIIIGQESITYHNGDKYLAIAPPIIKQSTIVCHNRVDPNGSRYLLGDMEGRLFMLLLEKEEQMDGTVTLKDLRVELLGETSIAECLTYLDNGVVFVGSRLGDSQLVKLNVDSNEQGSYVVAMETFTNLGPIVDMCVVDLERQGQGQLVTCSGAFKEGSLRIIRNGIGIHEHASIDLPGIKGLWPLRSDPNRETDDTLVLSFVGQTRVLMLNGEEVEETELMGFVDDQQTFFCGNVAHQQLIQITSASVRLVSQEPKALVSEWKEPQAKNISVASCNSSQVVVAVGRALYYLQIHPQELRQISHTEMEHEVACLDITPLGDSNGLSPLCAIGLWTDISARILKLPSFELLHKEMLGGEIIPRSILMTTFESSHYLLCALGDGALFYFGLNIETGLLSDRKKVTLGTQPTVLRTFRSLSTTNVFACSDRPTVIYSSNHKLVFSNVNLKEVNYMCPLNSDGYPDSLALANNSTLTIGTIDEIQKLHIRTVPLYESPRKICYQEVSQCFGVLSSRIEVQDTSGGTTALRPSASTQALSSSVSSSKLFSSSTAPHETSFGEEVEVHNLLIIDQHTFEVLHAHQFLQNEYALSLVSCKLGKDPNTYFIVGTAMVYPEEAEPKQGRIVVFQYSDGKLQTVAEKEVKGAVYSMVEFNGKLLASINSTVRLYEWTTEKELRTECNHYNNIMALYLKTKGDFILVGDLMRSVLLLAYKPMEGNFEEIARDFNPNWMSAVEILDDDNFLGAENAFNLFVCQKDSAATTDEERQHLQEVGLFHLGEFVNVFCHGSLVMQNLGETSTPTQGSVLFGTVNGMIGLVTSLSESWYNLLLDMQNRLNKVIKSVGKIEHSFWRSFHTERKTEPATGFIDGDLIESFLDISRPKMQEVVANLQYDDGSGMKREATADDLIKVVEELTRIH
Chain of UniProt Q7Z2Z2 (Q7Z2Z2 whole entry, looked up): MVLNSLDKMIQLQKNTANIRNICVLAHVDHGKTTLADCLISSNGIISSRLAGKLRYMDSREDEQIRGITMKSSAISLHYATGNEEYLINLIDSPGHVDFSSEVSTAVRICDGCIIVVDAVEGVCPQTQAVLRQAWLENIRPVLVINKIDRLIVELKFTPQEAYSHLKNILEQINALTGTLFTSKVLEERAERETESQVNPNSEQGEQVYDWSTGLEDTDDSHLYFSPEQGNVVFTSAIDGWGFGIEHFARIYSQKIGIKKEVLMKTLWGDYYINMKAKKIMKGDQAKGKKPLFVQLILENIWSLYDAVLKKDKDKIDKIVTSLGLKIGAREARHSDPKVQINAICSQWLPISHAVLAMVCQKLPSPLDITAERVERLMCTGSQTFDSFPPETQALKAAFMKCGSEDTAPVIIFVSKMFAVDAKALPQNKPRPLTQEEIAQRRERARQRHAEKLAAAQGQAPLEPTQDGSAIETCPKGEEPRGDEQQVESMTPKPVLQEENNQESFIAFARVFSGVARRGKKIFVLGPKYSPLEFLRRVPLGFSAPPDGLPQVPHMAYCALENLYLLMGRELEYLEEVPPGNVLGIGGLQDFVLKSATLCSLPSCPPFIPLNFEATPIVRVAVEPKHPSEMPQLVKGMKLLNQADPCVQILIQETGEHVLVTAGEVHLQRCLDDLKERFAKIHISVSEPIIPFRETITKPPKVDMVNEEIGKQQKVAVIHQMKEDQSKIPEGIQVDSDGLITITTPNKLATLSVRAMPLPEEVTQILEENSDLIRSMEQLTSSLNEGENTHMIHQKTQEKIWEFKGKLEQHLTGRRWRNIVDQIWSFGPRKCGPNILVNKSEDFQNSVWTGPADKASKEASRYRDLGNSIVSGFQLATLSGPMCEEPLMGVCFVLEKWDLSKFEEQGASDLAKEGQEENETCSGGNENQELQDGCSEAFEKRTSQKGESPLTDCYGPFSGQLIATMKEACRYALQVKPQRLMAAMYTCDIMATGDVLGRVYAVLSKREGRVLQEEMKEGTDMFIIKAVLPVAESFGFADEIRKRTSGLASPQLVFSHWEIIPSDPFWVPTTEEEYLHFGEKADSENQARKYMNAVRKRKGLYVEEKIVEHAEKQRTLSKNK
Chain of UniProt Q96GG9 (Q96GG9 whole entry, looked up): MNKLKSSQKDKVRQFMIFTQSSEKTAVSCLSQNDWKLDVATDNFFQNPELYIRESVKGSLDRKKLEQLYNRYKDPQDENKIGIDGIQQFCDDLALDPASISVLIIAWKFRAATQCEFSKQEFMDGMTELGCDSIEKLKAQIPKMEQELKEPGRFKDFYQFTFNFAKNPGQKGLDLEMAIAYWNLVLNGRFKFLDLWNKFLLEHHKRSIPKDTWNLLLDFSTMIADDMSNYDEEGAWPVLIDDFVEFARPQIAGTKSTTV

Compound in the assay: CNCc1ccc(-c2[nH]c3cc(F)cc4c3c2CCNC4=O)cc1 [rucaparib]
The assay can be described thus: log2 fold change, soluble protein after heating vs DMSO (PISA); higher = thermal stabilisation; K562 cells, 10 uM, 30 min; active = over 0.2 and 3.5 SD of the protein, either way, in both replicates (recomputed). In a few lines:
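K562 cells (2×10^6 cells/mL) were treated with 10 μM compound for 30 min, and aliquots were heated for 3 min over 48°C-58°C. Pooled aliquots were extracted in PBS with 0.5% NP-40 at 4°C, and the supernatant after 21,000xg for 90 min was measured by TMTpro 16plex LC-MS/MS with channel sums equalised. Reported thermal stability, relative to control samples and from duplicates, is a log2 fold change.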
DDB1 (UniProt Q16531): the log2 fold change is -0.033 (inactive).
Regarding DNM2 (UniProt P50570), the log2 fold change is 0.035 (inactive).
The same measure for ESS2 (UniProt Q96DF8): -0.013 (inactive); for DCUN1D1 (UniProt Q96GG9): -0.026 (inactive); for EXOC4 (UniProt Q96A65): 0.183 (inactive).
The result for EDC4 (UniProt Q6P2E9) reads -0.012 (inactive); that for DAB2 (UniProt P98082), 0.043 (inactive).
The result for DHRS7B (UniProt Q6IAN0) reads 0.029 (inactive); that for F5 (UniProt P12259), -0.079 (inactive); that for DDX46 (UniProt Q7L014), -0.125 (inactive).
Turning to EXTL2 (UniProt Q9UBQ6), the log2 fold change was 0.001 (inactive).
As for DYNC1LI2 (UniProt O43237), the log2 fold change is 0.42 (inactive).
Consider EFL1 (UniProt Q7Z2Z2), for which the log2 fold change was 0.015 (inactive).
The result for CUX1 isoform 3 (UniProt P39880) reads 0.037 (inactive).
The same measure for FAM114A2 (UniProt Q9NRY5): -0.022 (inactive).
The result for CTSH (UniProt P09668) reads -0.121 (inactive); that for DHX36 (UniProt Q9H2U1), 0.187 (inactive); that for DNAH11 (UniProt Q96DT5), 0.162 (inactive).
As for DPH5 isoform 5 (UniProt Q9H2P9), the log2 fold change is -0.061 (inactive).
The result for DHCR24 (UniProt Q15392) reads 0.561 (inactive).
The result for DHRS13 (UniProt Q6UX07) reads 0.188 (inactive); that for CUX1 isoform 2 (UniProt Q13948), 0.061 (inactive).
The result for DBNL isoform 3 (UniProt Q9UJU6) reads -0.1 (inactive); that for CYFIP1 (UniProt Q7L576), 0.025 (inactive).
As to ERCC6 (UniProt Q03468), the log2 fold change is 0 (inactive).
DHX40 (UniProt Q8IX18): the log2 fold change was 0.087 (inactive).
The result for EEF1AKNMT (UniProt Q8N6R0) reads 0.115 (inactive); that for DHPS (UniProt P49366), -0.018 (inactive).
The result for DHRS1 (UniProt Q96LJ7) reads 0.031 (inactive); that for CTSV (UniProt O60911), -0.056 (inactive).
The result for DHCR7 (UniProt Q9UBM7) reads 0.143 (inactive); that for EIF4G1 isoform 8 (UniProt Q04637), 0.197 (inactive); that for FAM3A (UniProt P98173), 0.017 (inactive).
CTNNB1 (UniProt P35222): the log2 fold change was -0.145 (inactive).
In the case of EIF3J (UniProt O75822), the log2 fold change is -0.072 (inactive).
The same measure for EVC2 (UniProt Q86UK5): 0.065 (inactive).
The result for EIF4E isoform 2 (UniProt P06730) reads 0.008 (inactive); that for EGLN1 (UniProt Q9GZT9), 0.114 (inactive); that for EHD2 (UniProt Q9NZN4), -0.019 (inactive).
